The text below walks through data of PubChem BioAssay (NCATS).

Records with an inconclusive call do not appear. Active and inactive are the calls of the source. Calls come from the whole dose curve; as a rule, active = well fitted curve in the direction sought with a large enough effect; inconclusive = small, poorly fitted or top-dose-only effect, or another doubt; inactive = no such curve, though single readings can be large; an effect the other way counts as inactive or inconclusive.

The nature of assay [1]: qHTS of pediatric cancer cell lines to identify multiple opportunities for drug repurposing: Primary screen for DAOY cells (AID 1347090). Note: nearly all actives have a fitted effect of over 55% in size. Put shortly:
(§1)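 Viability measured as metabolically active cells via CellTiter-Glo luminescence following 48 hours of compound exposure, 11-point dilutions in confirmatory testing. 500-1,000 cells/well plated 5 hours before dosing; controls were DMSO and 2.3 µM bortezomib.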
(Quantitative high-throughput screening tests each substance at several concentrations.)

Assay [2] in a line: qHTS of pediatric cancer cell lines to identify multiple opportunities for drug repurposing: Primary screen for A673 cells (AID 1347092). Note: nearly all actives have a fitted effect of over 45% in size. Put shortly: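 Titration-based qHTS on A673 cells: MIPE compounds spanned 11 points (0.78 nM to 46 µM final), NPC compounds 8 points (0.59 nM to 46 µM final). Viability after 48 h was measured by ATP luminescence.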
The nature of assay [3]: qHTS of pediatric cancer cell lines to identify multiple opportunities for drug repurposing: Primary screen for SK-N-MC cells (AID 1347093). Put shortly:
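Metabolically active cells were quantified by ATP-dependent luminescence (CellTiter-Glo, 15 min at room temperature) following 48 h treatment. Cells had been plated at 500-1,000 per well and settled for 5 h beforehand.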

Assay [4] is described as follows: qHTS of pediatric cancer cell lines to identify multiple opportunities for drug repurposing: Primary screen for U-2 OS cells (AID 1347096). Note: nearly all actives have a fitted effect of over 50% in size. The method, boiled down:
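Viability after 48 h compound treatment at 37C, 500-1,000 cells/well, read as ATP luminescence with CellTiter-Glo. Primary screens used 11-point (MIPE, 0.78 nM-46 µM) or 8-point (NPC, 0.59 nM-46 µM) final concentrations; follow-up screens used 11-point dilutions.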

Assay [5] can be described thus: qHTS of pediatric cancer cell lines to identify multiple opportunities for drug repurposing: Primary screen for SJ-GBM2 cells (AID 1347091). Put shortly:
as §1

Assay [6] is described as follows: qHTS of pediatric cancer cell lines to identify multiple opportunities for drug repurposing: Primary screen for BT-37 cells (AID 1347094). The method, boiled down:
(§2)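 CRCs from 8- or 11-point titrations (lowest final 0.59 nM NPC, 0.78 nM MIPE). Cell viability: CellTiter-Glo after 48 h incubation, 15 min room-temperature development, luminescence imaging.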

The nature of assay [7]: qHTS of pediatric cancer cell lines to identify multiple opportunities for drug repurposing: Primary screen for NB-EBc1 cells (AID 1347095). Put shortly: as §2
Potency is the fitted concentration of half-maximal effect.

On to `COc1ccc2cc1Oc1ccc(cc1)C[C@H]1c3cc(c(OC)cc3CCN1C)Oc1c(OC)c(OC)cc3c1[C@H](C2)N(C)CC3`, for which the Potency was 18.7 µM (active) in assay [1], 23.5 µM (active) in assay [2] and 23.5 µM (active) in assay [3]. The Potency entry in assay [4] was “inactive”.

For the compound `CN1C(=O)C(Cc2c[nH]c3ccccc23)NC1=S` (stereo not drawn), the Potency entry in assay [1], in assay [5], in assay [3], in assay [6], in assay [7] and in assay [4] was “inactive” each time.

For `O=C1NC(=O)C(c2cnc3ccccn23)=C1c1cn2c3c(cccc13)CN(C(=O)N1CCOCC1)CC2`, the Potency in assay [1] is 0.0235 µM (active); in assay [5], 0.0235 µM (active); in assay [6], 19.3 µM (active); in assay [7], 0.0166 µM (active). Besides, in assay [4], the Potency result was “inactive”.

As to `CNC(=O)c1c(-c2ccc(F)cc2)oc2cc(N(CCO)S(C)(=O)=O)c(C3CC3)cc12`, the Potency in assay [1] and in assay [2] was 23.5 µM (active) in each case.

Take `CCCCC(C)(C)[C@H](O)C=C[C@H]1[C@H](O)CC(=O)[C@H]1CC=CCCCC(=O)O`: the Potency entry in assay [1], in assay [5] and in assay [4] was “inactive” in each case. Also, the Potency in assay [3] was 20.9 µM (active).

`CN(CC=CC#CC(C)(C)C)Cc1cccc2ccccc12`: the Potency result in assay [1], in assay [6] and in assay [4] was “inactive” throughout.

As for `Cc1cnc(CNC(=O)c2c(=O)c3ccc(N4CCCN(C)CC4)nc3n3c2sc2ccccc23)cn1`, the Potency result in assay [1], in assay [2] and in assay [4] was “inactive” in each case. Besides, the Potency in assay [7] was 6.45 µM (active).

For the compound `Cc1cc(OCCCS(C)(=O)=O)cc(C)c1-c1cccc(COc2ccc3c(c2)OC[C@H]3CC(=O)O)c1`, the Potency in assay [1] is 18.7 µM (active); in assay [5], 26.4 µM (active). For the same compound, the Potency result in assay [4] was “inactive”.

With `COc1ccc(-c2nc3ccc(C4=NNC(=O)CC4C)cc3[nH]2)cc1` (stereo not drawn), the Potency in assay [1] was 21.1 µM (active); in assay [3], 21.1 µM (active); in assay [7], 11.9 µM (active). The Potency result in assay [4] was “inactive”.

Turning to `Cc1ccc(S(=O)(=O)Nc2nc3ccccc3nc2Nc2ccc3nsnc3c2)cc1`, the Potency was 0.0575 µM (active) in assay [5]; 0.0013 µM (active) in assay [2]; 0.0512 µM (active) in assay [3]; 0.0376 µM (active) in assay [6]; 0.645 µM (active) in assay [7].

Regarding `Cc1cccc2c1CC[C@H](CN1CCC(c3c(Cl)cccc3Cl)CC1)C[C@@H]2O`, the Potency result in assay [1], in assay [5] and in assay [7] was “inactive” in each case. The Potency in assay [3] was 9.35 µM (active); in assay [6] it was 30.6 µM (active).

In the case of `O=C(CC12CC3CC(CC(C3)C1)C2)Nc1cccc2nc(NCCNCCO)ccc12`, the Potency in assay [1] was 9.35 µM (active); in assay [2] it was 18.7 µM (active); in assay [3] it was 1.87 µM (active). Besides, the Potency result in assay [6] and in assay [4] was “inactive” each time.

For the compound `Cc1ccccc1-n1c(Cn2nc(-c3cccc(O)c3)c3c(N)ncnc32)nc2cccc(C)c2c1=O`, the Potency in assay [5] was 0.0166 µM (active); in assay [2], 0.0047 µM (active); in assay [3] it was 0.0418 µM (active); in assay [6], 0.0544 µM (active); in assay [7], 0.0743 µM (active).

For `CCNC(=O)c1noc(-c2cc(C(C)C)c(O)cc2O)c1-c1ccc(CN2CCOCC2)cc1`, the Potency is 0.235 µM (active) in assay [1], 0.332 µM (active) in assay [5], 0.137 µM (active) in assay [6] and 0.296 µM (active) in assay [7].

Consider `CC(C)CNc1ccnc(NCc2csc(-c3ccccc3)n2)n1`, for which the Potency was 18.7 µM (active) in assay [1], 10.5 µM (active) in assay [3] and 24.3 µM (active) in assay [6]. Also, the Potency entry in assay [4] was “inactive”.

For the compound `O=S(=O)(NCCNCC=Cc1ccc(Br)cc1)c1cccc2cnccc12`, the Potency in assay [5] and in assay [2] was 11.8 µM (active) each time.

Regarding `Oc1ccc(C=Cc2cc(O)cc(O)c2)cc1`, the Potency in assay [5] is 18.7 µM (active); in assay [3], 11.8 µM (active); in assay [6], 21.7 µM (active). The Potency entry in assay [4] is “inactive”.

Regarding `CC(C)Oc1cc(Nc2nc(N[C@@H](C)c3ccc(F)cn3)ncc2Cl)[nH]n1`, the Potency was 16.6 µM (active) in assay [5]; 4.69 µM (active) in assay [3]; 27.3 µM (active) in assay [6]; 3.32 µM (active) in assay [7]; 23.5 µM (active) in assay [4].

In the case of `CO[C@@H]1C(N(C)C(=O)c2ccccc2)C[C@H]2O[C@]1(C)n1c3ccccc3c3c4c(c5c6ccccc6n2c5c31)C(=O)NC4=O` (stereo partly drawn), in assay [5], the Potency is 2.35 µM (active). Further, the Potency result in assay [6] is “inactive”.

Turning to `CCCCC(C=O)NC(=O)C(CC(C)C)NC(=O)OCc1ccccc1` (stereo not drawn), the Potency entry in assay [5] and in assay [4] was “inactive” each time.

As to `CCOC(=O)N1c2ccc(C(F)(F)F)cc2[C@@H](N(Cc2cc(C(F)(F)F)cc(C(F)(F)F)c2)C(=O)OC)C[C@H]1CC`, the Potency entry in assay [5], in assay [2], in assay [7] and in assay [4] was “inactive” throughout.

For `COc1cc2nc(-c3cc(F)ccc3O)nc(N[C@@H]3CNC[C@@H]3C(C)(C)O)c2cc1OC`, the Potency is 23.5 µM (active) in assay [5], 7.43 µM (active) in assay [2] and 27.3 µM (active) in assay [6].

Regarding `O=c1[nH]nc(OCCCc2ccc(Cl)cc2)c(NCc2cccnc2)c1Br`, the Potency in assay [5] is 23.5 µM (active); in assay [3] it was 10.5 µM (active); in assay [6], 21.7 µM (active); in assay [4], 23.5 µM (active).

As to `CCc1cc(-c2n[nH]c(C)c2-c2ccc3c(c2)OCCO3)c(O)cc1O`, the Potency in assay [5] was 6.62 µM (active); in assay [2], 7.43 µM (active); in assay [3], 10.5 µM (active); in assay [7] it was 4.69 µM (active); in assay [4], 11.8 µM (active).

As to `C[C@H]1[C@H](O)O[C@@H]2O[C@@]3(C)CC[C@@H]4[C@H](C)CC[C@@H]1[C@@]24OO3`, the Potency in assay [2] is 7.43 µM (active); in assay [3] it was 1.05 µM (active); in assay [6], 3.85 µM (active); in assay [7] it was 3.72 µM (active).
